# Source: article PMC4336329 (PLoS ONE, 2015)
# Screen size: about 310,000 compounds; about 14,000 (4.5%) showed an effect of 50% or more. Effects have a minus sign here. This is one part of a sample in which strong results are shown more often than they occur.
# Molecular target: human ether-à-go-go-related gene (hERG) potassium channel (human, UniProt Q12809)
# Experiment: primary screen, population patch clamp on CHO cells stably expressing hERG; higher = less effect of the substance
# 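Note: peak tail current of the secondary pulse compared with the same well before compound.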
# Sequence of human ether-à-go-go-related gene (hERG) potassium channel (Q12809 whole entry, looked up): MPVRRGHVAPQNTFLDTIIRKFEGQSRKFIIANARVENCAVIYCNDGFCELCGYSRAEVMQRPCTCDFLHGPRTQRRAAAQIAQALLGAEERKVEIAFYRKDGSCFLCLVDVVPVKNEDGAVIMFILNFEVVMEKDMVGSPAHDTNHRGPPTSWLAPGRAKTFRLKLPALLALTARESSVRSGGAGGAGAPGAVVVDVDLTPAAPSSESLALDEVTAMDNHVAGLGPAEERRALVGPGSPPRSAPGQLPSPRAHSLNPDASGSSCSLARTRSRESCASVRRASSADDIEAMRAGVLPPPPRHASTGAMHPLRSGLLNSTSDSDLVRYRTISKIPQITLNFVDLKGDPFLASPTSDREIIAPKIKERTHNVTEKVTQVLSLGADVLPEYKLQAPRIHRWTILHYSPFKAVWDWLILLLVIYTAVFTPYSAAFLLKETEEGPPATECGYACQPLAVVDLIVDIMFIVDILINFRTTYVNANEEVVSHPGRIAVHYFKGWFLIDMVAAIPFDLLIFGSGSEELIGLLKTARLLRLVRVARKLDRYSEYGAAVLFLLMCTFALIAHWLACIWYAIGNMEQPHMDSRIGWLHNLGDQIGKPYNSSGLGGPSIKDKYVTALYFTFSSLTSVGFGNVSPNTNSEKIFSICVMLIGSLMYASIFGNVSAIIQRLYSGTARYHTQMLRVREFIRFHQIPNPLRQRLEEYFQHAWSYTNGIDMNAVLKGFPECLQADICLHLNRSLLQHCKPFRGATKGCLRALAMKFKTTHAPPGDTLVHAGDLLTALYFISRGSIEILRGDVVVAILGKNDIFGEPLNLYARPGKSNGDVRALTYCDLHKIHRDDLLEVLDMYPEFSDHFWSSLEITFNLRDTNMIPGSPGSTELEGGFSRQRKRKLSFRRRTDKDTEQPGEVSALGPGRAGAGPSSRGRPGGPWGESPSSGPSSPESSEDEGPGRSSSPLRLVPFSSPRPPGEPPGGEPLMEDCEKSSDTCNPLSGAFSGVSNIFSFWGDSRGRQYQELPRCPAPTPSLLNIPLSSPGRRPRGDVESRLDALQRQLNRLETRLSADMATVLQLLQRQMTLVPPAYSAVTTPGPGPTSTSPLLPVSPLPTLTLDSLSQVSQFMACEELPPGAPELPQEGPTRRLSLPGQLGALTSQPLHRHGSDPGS
row,Structure (SMILES),"hERG current change (%, negative = inhibition) at 10uM [%]"
1,CSCc1nnc(NC(=O)c2ccc(S(=O)(=O)N(C)C)cc2)o1,20.7
2,CCN(CC)S(=O)(=O)c1ccc(NC(=O)Cc2cccs2)cc1,5.81
3,Cc1nnc(NC(=O)CSc2nnc(C)n2Cc2ccccc2)s1,17.7
4,COc1ccc(C(=O)N2CCN(Cc3ccccc3C(F)(F)F)CC2)cc1.O=C(O)C(=O)O,-1.25
5,COc1cc2c(cc1OC)[C@H](C)N(C(=O)NCc1ccccc1)CC2,5.78
6,CCn1nc(C)c(CNC(=O)CCc2nnc(Cc3c[nH]c4ccccc34)o2)c1C,42
7,CC(=O)Oc1cccc(C(=O)Nc2ccccc2NC(=O)c2cccc(OC(C)=O)c2)c1,9.7
8,COc1cc2c(OC(C)=O)c3c(c(-c4ccc5c(c4)OCO5)c2cc1OC)C(=O)OC3,15.4
9,CCOc1cc(/C=N/NC(=O)c2cccnc2)cc(Br)c1OCC(N)=O,-22.5
10,Cl.OC(CN1CC=C(/C=C/c2ccc(Br)cc2)CC1)c1ccccc1 (centres unmarked),-2.33
11,Cc1ccc(OCCSc2nc3ccccc3n2CCC(=O)O)cc1,9.74
12,Cc1cc(NCCCN2CCOCC2)n2nc(C)c(-c3ccccc3)c2n1,-14.6
13,FC(F)(F)c1cc(N2CCN(Cc3ccccc3)CC2)c2ccccc2n1,10.9
14,COc1ccc(OCCCC(=O)Nc2ccc(N3CCCCC3)cc2)cc1.Cl,-1.87
15,Cc1cccc(N(C(=O)c2nsc(Cl)c2Cl)C(C(=O)NC2CCCC2)c2ccc(O)cc2)c1 (centres unmarked),-2.24
16,Cc1ccc(CN2CC(C(=O)Nc3ccc(S(=O)(=O)Nc4cc(C)nc(C)n4)cc3)CC2=O)cc1 (centres unmarked),15.6
17,CC(NC(=O)/C(C#N)=C/c1ccc(Cl)c([N+](=O)[O-])c1)c1ccccc1 (centres unmarked),4.7
18,COc1ccc(-c2oc(/N=C/N3CCOCC3)c(C#N)c2-c2ccc(OC)cc2)cc1,13.9
19,O=C(NCc1ccc(F)cc1)C1CCCN1S(=O)(=O)c1ccccc1C(F)(F)F (centres unmarked),-13.4
20,COC(=O)C1=C(C(=O)OC)[C@@H]2N(C)c3ccc(OC)cc3[C@@]23C[C@@H](C(=O)OC)N(C(=O)COCc2ccccc2)C3=N1,-55
21,Cc1ccc(OCC(=O)N2CCN(C3=NS(=O)(=O)c4ccccc43)CC2)cc1,-60.8
22,CN(Cc1ccccc1)S(=O)(=O)c1ccc(NS(C)(=O)=O)cc1,-55.5

row,Structure (SMILES),"hERG current change (%, negative = inhibition) at 10uM [%]"
1,C=CCN(c1ccccc1)S(=O)(=O)c1cccc(C(=O)O)c1,16
2,COc1cccc(C2C3(C#N)C(N)=NC(OC)(OC)C23C#N)c1 (centres unmarked),9.01
3,O=C(Nc1cccc(Cl)c1)OCc1cn(-c2ccccc2)nn1,-52.6
4,COc1ccc(CCNCC(O)COc2c(C)cccc2C)cc1OC.O=C(O)C(=O)O (centres unmarked),6.84
5,CC(NS(=O)(=O)c1ccccc1)C(c1cccs1)N1CCN(C)CC1 (centres unmarked),5.5
6,CCOc1ccc(CN2CCN(Cc3ccc(C)o3)CC2CCO)cc1 (centres unmarked),-104
7,OCCCNc1ncnc2oc(-c3ccccc3)c(-c3ccccc3)c12,-13.2
8,CNC(=O)c1cc2c(=O)n3cccc(C)c3nc2n(C(C)C)c1=N,-77.3
9,CCOC(=O)c1sc(NS(=O)(=O)c2cc(C)ccc2C)nc1C,10.4
10,Cc1ccc(CSCC(=O)Nc2ccc3c(c2)OCO3)cc1,-14.5
11,O=C(CN1CCCCCC1)Nc1ccc(Br)cn1,-20.7
12,CC(=O)c1ccc(N2CCN(C(=O)CCC(=O)Nc3ccc4nc(N5CCN(C)CC5)cc(C)c4c3)CC2)cc1,20.3
13,COC(=O)C1=C(c2ccc(OC(F)(F)F)cc2)C[C@@H]2CC[C@H]1N2C(=O)NCc1cccc2ccccc12,20.4
14,COc1ccc(CCNC(=S)N(C)C)cc1OC,32.8
15,COc1cccc(C(=O)NCC2CCCN(C(=O)c3ccc(C=O)cc3)C2)c1OC (centres unmarked),0.357
16,CS(=O)(=O)c1ccc(Cl)c(NC(=O)COC(=O)c2cccc(S(=O)(=O)N3CCCCC3)c2)c1,-30.9
17,O=C(C1CC(=O)N(c2ccccc2)C1)N1CCCCCC1 (centres unmarked),13
18,CSc1sc(-c2n[nH]c(=S)n2C)c2c1C=CCC2,-56.8
19,O=C(Nc1ccccc1)c1ccccc1Oc1ccc(C(F)(F)F)cc1[N+](=O)[O-],9.75
20,CCCCOc1ccc(C(=O)NCC(=O)NC(C)CCc2ccccc2)cc1 (centres unmarked),-4.99
21,O=C(NCc1ccccc1)C1=C[C@@H](c2ccc(Br)cc2)C[C@@H](OCCCCO)O1,-36.8
22,NC(=O)[C@H]1CC2(CC(c3cccc(NC(=O)[C@H]4CCC(=O)N4)c3)=NO2)CN1C(=O)c1ccccc1C(=O)c1ccccc1 (some centres unmarked),14.7
